The values below come from PubChem BioAssay (NCATS).

Structures are written as SMILES. Results filed as inconclusive are left out. Activity calls are given as the source filed them. The call rests on the fitted dose curve; in most records, active means well fitted cell-killing curve with a large enough effect; inconclusive means small, poorly fitted or top-dose-only effect, or effect the other way; inactive means no such curve, though single readings can be large or run the other way.
Potency means the concentration at half of the fitted maximal effect.

This assay can be described thus: Quantitative High-Throughput drug screen in 47 multiple myeloma cell lines against the NCATS MIPE library collection: OCIMY5_PLB cell viability assay (AID 1918988). Further: nearly all actives have a fitted effect of over 65% in size. The settings on record: OCI-MY5 myeloma viability, ATP luminescence, 48 h; series mostly up to 45.8 µM. The gist of the method: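 ATP-based CellTiter-Glo luminescence after 48 h drug exposure (37 °C, 5% CO2) of 500 myeloma cells per well. DMSO-only wells set 100% viability, media-only wells 0%; MIPE 4.0 library added by pin tool.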
For `c1cnc2cc3c(cc2n1)C1CNCC3C1`, the Potency result is “inactive”. Consider `CC1(C)C(=O)N(CCN2CCC(C(=O)c3ccc(F)cc3)CC2)c2ccccc21`, for which the Potency was 5.26 µM (active). Regarding `O=c1c(O)c(-c2cc(O)c(O)c(O)c2)oc2cc(O)cc(O)c12`, the Potency is 23.5 µM (active). Take `CC1(C)NC(=O)N(c2ccc([N+](=O)[O-])c(C(F)(F)F)c2)C1=O`: the Potency was 8.33 µM (active).

Consider `N=C(N)c1ccc2cc(OC(=O)c3ccc(N=C(N)N)cc3)ccc2c1`, for which the Potency was 18.7 µM (active). As for `CCN(CCO)CCCC(C)Nc1ccnc2cc(Cl)ccc12` (stereo unspecified), the Potency entry is “inactive”.

Regarding `COc1cc(OC)c(C(=O)CCCN2CCCC2)c(OC)c1`, the Potency entry was “inactive”. Consider `C[C@]12CCC(=O)C=C1CC[C@@H]1[C@H]2[C@@H](O)C[C@@]2(C)[C@H]1CC[C@]2(O)C(=O)CO`, for which the Potency result is “inactive”. `Cc1nc(Nc2ncc(C(=O)Nc3c(C)cccc3Cl)s2)cc(N2CCN(CCO)CC2)n1`: the Potency was 0.743 µM (active). With `Clc1ccc(C(Cn2ccnc2)OCc2ccsc2Cl)c(Cl)c1` (stereo unspecified), the Potency is 26.4 µM (active). As for `CCCOc1ccc2nc(NC(=O)OC)[nH]c2c1`, the figure is 0.0026 µM (active); as for `CC1=C(C(=O)O)N2C(=O)[C@@H](NC(=O)[C@H](N)C3=CCC=CC3)[C@H]2SC1`, “inactive”; as for `CC1(C)CCC(C)(C)c2cc(NC(=O)c3ccc(C(=O)O)cc3)ccc21`, 1.66 µM (active). With `CCC1=C(C)CN(C(=O)NCCc2ccc(S(=O)(=O)NC(=O)NC3CCC(C)CC3)cc2)C1=O` (stereo unspecified) the entry was “inactive”; with `COc1cc(C(C)=O)ccc1OCCCN1CCC(c2noc3cc(F)ccc23)CC1`, 6.62 µM (active). For the molecule `CC(C)[N+]1(C)[C@@H]2CC[C@H]1CC(OC(=O)C(CO)c1ccccc1)C2` (stereo partly specified), the Potency entry is “inactive”.
